The campaign covered roughly 290,000 compounds. About 50 (0.02%) were called active. This excerpt belongs to a sample that is enriched for actives. Results with a measured potency or affinity are listed apart. A number with no mark means an inactive call.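 How the source made its calls: active means displacement of at least 50% at 20 µM, with a fluorescence ratio check between 0.3 and a set limit; inactive means the rest.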
What follows are compounds tested against E3 ubiquitin-protein ligase SIAH1 (Homo sapiens) (UniProt Q8IUQ4) (assay: Siah-1 peptide-binding antagonists, primary screen, biochemical, fluorescence polarization, rhodamine-plectin, uHTS (AID 1817;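 further: plate controls were Siah plus tracer with DMSO for no effect and tracer alone without Siah for full effect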)). Conditions: Siah-1 / rhodamine-plectin peptide fluorescence polarization; at 20 µM; stronger effect = higher value.
Sequence of E3 ubiquitin-protein ligase SIAH1 (Homo sapiens) (Q8IUQ4 whole entry, looked up): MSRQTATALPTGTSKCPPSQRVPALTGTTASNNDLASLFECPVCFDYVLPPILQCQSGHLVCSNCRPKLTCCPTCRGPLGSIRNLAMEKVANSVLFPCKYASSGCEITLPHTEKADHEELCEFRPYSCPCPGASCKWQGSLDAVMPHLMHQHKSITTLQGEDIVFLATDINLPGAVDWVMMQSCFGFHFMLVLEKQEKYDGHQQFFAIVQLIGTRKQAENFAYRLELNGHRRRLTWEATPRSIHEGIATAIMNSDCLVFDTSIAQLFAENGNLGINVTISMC

Row | Compound | displacement
1 | O=C(O)C1C2CCC(O2)C1C(=O)Nc1ccc(F)c(F)c1 (stereo not given) | 10.6%
2 | CC(C)c1ccc(N2C(=O)NC(=O)/C(=C\C=C\c3ccco3)C2=O)cc1 | 14.6%
3 | Cc1cccc(C)c1NC1=NCCCCS1 | -1.2%
4 | Cc1cc(C=O)c(C)n1C1CCCCC1 | 2.7%
5 | C=C1C(=O)O[C@@H]2C[C@@H](C)[C@@H]3C=CC(=O)[C@@]3(C)[C@@H](O)[C@H]12 | 4.7%
6 | CCOC(=O)c1c(N)n(CCCOC(=O)c2ccco2)c2nc3ccccc3nc12 | 2.6%
7 | Cc1ccccc1-n1c(O)c(/C=N/N2CCOCC2)c(=O)[nH]c1=S | 2.7%
8 | CCCC12CN3CCN(C1)CC(CCC)(C3)C2=O | 8.2%
9 | CCCCn1c(NS(=O)(=O)c2ccc(C)cc2)c(C(=O)OCC)c2nc3ccccc3nc21 | 34.7%
10 | CCCCn1c(NC(=O)c2ccco2)c(C(=O)OCC)c2nc3ccccc3nc21 | 4.9%
11 | C=C1C(=O)O[C@H]2C[C@@H](C)[C@@H]3C=CC(=O)[C@@]3(C)C[C@H]12 | 12.6%
12 | C=C1C(=O)O[C@@H]2C[C@@H](C)[C@H]3C=CC(=O)[C@]3(O)C[C@@H]12 | 51.6% (active)
13 | COCCCn1c(N)c(C(=O)OCCOC)c2nc3ccccc3nc21 | 2.9%
14 | CC(C)c1ccc(N2C(=O)NC(=O)/C(=C/C=C/c3ccco3)C2=O)cc1 | 51.8% (active)
15 | O=[N+]([O-])c1ccc(N2CCNCC2)cc1NCc1ccco1 | -3.7%
16 | CCCCCn1c(NC(=O)c2ccco2)c(C(=O)OCC)c2nc3ccccc3nc21 | 64.6% (active)
17 | O=C1NC(=S)N(Cc2ccco2)C(=O)/C1=C\c1cccs1 | 21.3%
18 | Cc1ccc(N2C(=O)NC(=O)/C(=C\C=C\c3ccco3)C2=O)cc1 | 12.1%
19 | COc1ccc(NC(=O)N2CCC3(CC2)OCCO3)cc1 | -2.3%
20 | CCOC(=O)c1c(NS(=O)(=O)c2ccccc2)n(CCCOC)c2nc3ccccc3nc12 | 67% (active)

Reference: PubChem BioAssay AID1817 (Sanford-Burnham Center for Chemical Genomics, 2009)
